Hits are enriched below; roughly 4.6% of the tested compounds scored in any of these assays.
TRHR enhancer-1 – qHTS for Small Molecule Agonists and Allosteric Enhancers of Human TRH Receptor: Primary Screen for Enhancers. actives 0.66% (n = 360,000). TRHR cells, fluo-8 calcium fluorescence, EC20 TRH enhancement. Thyrotropin-releasing hormone receptor (Homo sapiens), P34981. AID 493056, 2011. enhancement, % at 2 µM; in the data active means enhancement above about 30%; further: 0% is about no effect
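TRHR-expressing cells loaded with fluo-8 calcium dye were read kinetically (ex 480/em 530) during compound addition, then stimulated with an EC20 of TRH (10 nM final). Enhancement of the Gq-mediated intracellular calcium response was scored.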
TRHR agonist-1 – qHTS for Small Molecule Agonists and Allosteric Enhancers of Human TRH Receptor: Primary Screen for Agonists. actives 0.18% (n = 360,000). TRHR cells, calcium flux fluo-8, FDSS agonist mode. Thyrotropin-releasing hormone receptor (Homo sapiens), P34981. AID 493084, 2011. activation, % at 2 µM; further: 0% is about no effect
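Steps: seed TRHR cells overnight; add fluo-8 no-wash Ca dye, RT 30 min–1.5 h; record 10 s baseline; pin-transfer compounds; monitor fluorescence 1 cycle/s for the agonist window. Calcium increases flag candidate agonists.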
D1 PAM – Potentiators of Human D1 Dopamine Receptor: qHTS; D(1A) dopamine receptor (Homo sapiens), P21728; HEK293 TREx D1 cells, calcium flux, dopamine EC20 potentiation; potentiation, % at 10 µM; actives 0.036% (n = 360,000); AID 504651, 2011; in the data active means potentiation above about 30%; further: 0% is about no effect
Target sequence (P21728 whole entry, looked up): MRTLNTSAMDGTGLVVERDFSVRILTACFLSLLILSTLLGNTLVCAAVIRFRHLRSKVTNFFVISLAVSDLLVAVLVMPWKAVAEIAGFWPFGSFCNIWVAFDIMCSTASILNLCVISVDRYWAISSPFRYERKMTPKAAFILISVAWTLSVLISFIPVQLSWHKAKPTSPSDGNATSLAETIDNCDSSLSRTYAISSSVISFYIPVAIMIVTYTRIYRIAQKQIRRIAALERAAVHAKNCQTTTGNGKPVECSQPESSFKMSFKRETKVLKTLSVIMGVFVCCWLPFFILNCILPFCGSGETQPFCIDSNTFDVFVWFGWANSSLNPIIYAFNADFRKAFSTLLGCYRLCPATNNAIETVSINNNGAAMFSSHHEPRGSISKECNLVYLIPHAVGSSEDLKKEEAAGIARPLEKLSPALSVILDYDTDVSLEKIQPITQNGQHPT
D1 agonist – Allosteric Agonists of the Human D1 Dopamine Receptor: qHTS. D(1A) dopamine receptor (Homo sapiens), P21728. HEK293 T-REx D1 cells, calcium flux, agonist mode. activation, % at 2 µM. actives 1% (n = 360,000). AID 504660, 2011; further: 0% is about no effect
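Tetracycline-induced HEK293 TREx D1 cells, force-coupled to calcium signalling, were dye-loaded with a no-wash calcium kit. Compound was pin-added after a 10 s baseline. Fluorescence was read kinetically at 1 cycle/s for 180 s, with calcium rises flagged as agonism.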
D1 antag – Antagonist of Human D 1 Dopamine Receptor: qHTS; D(1A) dopamine receptor (Homo sapiens), P21728; HEK293 TREx D1 cells, calcium flux, dopamine EC80; stronger effect = lower value; activity change, negative = inhibition, % at 10 µM; actives 3.2% (n = 360,000); AID 504652, 2011; in the data active means activity change below about -30%; further: on the % scale 0 is the no-effect control and ±100 the full control effect
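After overnight tetracycline induction at 30 C, force-coupled D1 HEK293 cells took up a no-wash calcium dye at room temperature. Compounds were added and monitored 180 s, and the response to EC80 dopamine was then recorded.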
TRHR enhancer-2 – qHTS for Small Molecule Agonists and Allosteric Enhancers of Human TRH Receptor: Confirmation Screen for Enhancers | shares compounds with TRHR enhancer-1 | TRH receptor cell assay, enhancer confirmation qHTS | activity change, negative = inhibition, % at 46.1 µM | 970 tested, under 10 active; active means well fitted curve in the direction sought with a large enough effect; inconclusive means small, poorly fitted or top-dose-only effect, or another doubt; inactive means no such curve, though single readings can be large; an effect the other way counts as inactive or inconclusive;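 further: compound effect scored on response to added TRH at EC20 of 10 nM; 0% is about no effect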
TRHR agonist-2 – qHTS for Small Molecule Agonists and Allosteric Enhancers of Human TRH Receptor: Confirmation Screen for Agonists. shares compounds with TRHR enhancer-1. TRHR-expressing cells, agonist activation read-out. Potency, µM (top dose mostly 46.1 µM), for inactives: at the highest dose activation, hits mostly activators. actives 8% (n = 970). AID 493078, 2011; active means well fitted curve in the direction sought with a large enough effect; inconclusive means small, poorly fitted or top-dose-only effect, or another doubt; inactive means no such curve, though single readings can be large; an effect the other way counts as inactive or inconclusive; further: potency means the concentration at half of the fitted maximal effect; 0% is about no effect; nearly all actives have a fitted effect of over 75% in size
Numbers without * were called inactive; ? = inconclusive; . = not tested or not shown. Unless noted, no stated cut-off is given here; in the data, active means activation above about 30%; inactive means the rest.

SMILES | TRHR enhancer-1 | TRHR agonist-1 | D1 PAM | D1 agonist | D1 antag | TRHR enhancer-2 | TRHR agonist-2
O=[N+]([O-])c1ccc(S(=O)(=O)Nc2ccncc2)cc1 | 9 | 0 | 3 | 0 | 10 | . | .
CC(=O)c1cc(NC(=O)c2ccc(C)cc2)c(=O)oc1/C=C/N(C)C | -1 | 29 | 0 | 34* | 15 | 4 | 21µM*
c1ccc(Cn2nnc3c(N4CCOCC4)ncnc32)cc1 | 1 | 0 | 12 | 0 | 19 | . | .
COc1ccc(C(CNC(=O)CCNS(=O)(=O)c2ccc(Br)cc2)N2CCCC2)cc1 (configuration not stated) | 48* | 0 | -8 | 48* | -63* | -6 | 5%
Cc1ccc(CCNC(=O)c2cc(-c3ccccc3)n[nH]2)cc1 | -3 | 0 | -3 | 9 | -17 | . | .
CCc1cccc(NC(=O)CSc2ncc3c(n2)-c2ccccc2N(Cc2ccccc2C)S3(=O)=O)c1 | 1 | -1 | -4 | 11 | 9 | . | .
O=C(NCc1ccc2c(c1)OCO2)c1cccc(S(=O)(=O)N2CCCCC2)c1 | -17 | 44* | -4 | 2 | -16 | -9 | 2%
CCSc1ncc(Cl)c(C(=O)Nc2nc3ccc(S(C)(=O)=O)cc3s2)n1 | 6 | -1 | 2 | 6 | 8 | . | .
O=S(=O)(c1cccs1)N1CN(Cc2ccccc2)c2nc3ccccc3nc21 | 56* | 0 | -1 | 2 | 0 | -1 | 4%
CN(C)c1ccc(/C=C/c2nc3ccccc3c(=O)[nH]2)cc1 | -2 | 59* | -2 | 39* | -12 | ? | 21µM*
COc1cccc(NC(=O)CC(C)S(=O)(=O)c2ccc3c(c2)NC(=O)CO3)c1 (configuration not stated) | 6 | 0 | -2 | 0 | -7 | . | .
COc1cc(/C=C2\SC(=S)N(NC(=O)c3ccc(O)c(OC)c3)C2=O)ccc1O | 3 | 45* | 5 | 73* | 26 | 5 | ?
CN1CCN(CCCC(=O)c2ccc(F)cc2)CC1 | 4 | 0 | -3 | 0 | -5 | . | .
COc1ccc(C(=O)N2CCN(Cc3ccccc3C(F)(F)F)CC2)cc1 | -8 | 32* | 0 | 7 | -4 | -3 | 1%
CCCOc1ccc(OC(=O)c2cn(-c3ccc(OC)cc3)c(=O)c3ccccc23)cc1 | -13 | 1 | 1 | 6 | 11 | . | .
CCOc1ccc(OCC(=O)Nc2c(C(=O)Nc3ccc(C)cc3)oc3ccccc23)cc1 | 2 | 1 | -1 | 1 | 4 | . | .
COc1ccc(C(=O)Nc2ccc(S(=O)(=O)Nc3cc(C)nc(C)n3)cc2)cc1OC | 8 | 1 | -4 | 4 | -6 | . | .
O=S(=O)(c1ccc(NC(=S)NCCc2ccccc2)cc1)N1CCOCC1 | -1 | 1 | -2 | 15 | -3 | . | .
COc1cc(C(=O)N/N=C/c2ccc(OC(=O)c3ccccc3Cl)cc2)ccc1O | 53* | 0 | -2 | 0 | -8 | 6 | 6%
Cc1cccc(NC(=O)Cc2csc(COc3cccc(C)c3)n2)c1 | -16 | -1 | 0 | 0 | 1 | . | .
O=C(O)CCCC(=O)N1N=C(c2ccccc2)CC1c1ccc2nccnc2c1 (configuration not stated) | 46* | 0 | -1 | 3 | 6 | 1 | 0%
NCCSc1c(-c2ccc(F)cc2)[nH]c2ccccc12 | 45* | 4 | -5 | 18 | -4 | 2 | ?
CCNc1c2c3c(cccc3n(C)c1=O)C(=O)c1ccccc1-2 | -16 | 151* | -6 | 373* | -3 | . | .
Cc1ccc(C)c(N2CCN(C(=O)c3cc4c(=O)n(Cc5cccnc5)ccc4nc3C)CC2)c1 | 7 | 0 | -6 | 3 | -8 | . | .
Cc1cccc(C)c1NC(=O)N1CC=CCC1 | -5 | 0 | 4 | 2 | 0 | . | .
SMILES | TRHR enhancer-1 | TRHR agonist-1 | D1 PAM | D1 agonist | D1 antag | TRHR enhancer-2 | TRHR agonist-2
COc1cccc(-n2c(SCC(=O)N3CCc4ccccc43)nc3c([nH]c4ccccc43)c2=O)c1 | 0 | 0 | -1 | 0 | -2 | . | .
Cc1cc(C(=O)NCCN2CCOCC2)ccc1[N+](=O)[O-] | 45* | 1 | -4 | 2 | -1 | 0 | -1%
Cc1ccccc1NS(=O)(=O)c1nnc(NC(=O)c2ccco2)s1 | -4 | 0 | 0 | 8 | -11 | . | .
S=C(NCc1ccccc1Cl)Nc1ccccc1Cl | -1 | 0 | -12 | 8 | -21 | . | .
CCc1noc(C)c1C(=O)Oc1ccc(N(C)S(=O)(=O)c2ccc(C)cc2)cc1 | 14 | 2 | 0 | 18 | -7 | . | .
COc1ccccc1N1C(C)=CC(=C(C#N)c2nc3ccccc3s2)C=C1C | -6 | 46* | 11 | 191* | -24 | ? | 18µM*
CCC(=O)Nc1ccc(S(=O)(=O)N2CCCCC2)cc1OC | 44* | 1 | 0 | 2 | -4 | -7 | -1%
Cc1ccc(C)c(S(=O)(=O)C(C#N)c2nc3ccccc3nc2N2CCCC2)c1 (configuration not stated) | -2 | 27 | -2 | 34* | -8 | -6 | ?
COCCOc1cc2ncnc(N3CCC(C(=O)O)CC3)c2cc1OCCOC | 43* | -2 | 6 | 2 | 3 | 3 | -1%
CCC1CCCCN1CCCNC(=O)c1cn(CC)c2ccc(S(=O)(=O)N3CCc4ccccc4C3)cc2c1=O (configuration not stated) | 51* | 0 | -1 | 0 | -8 | 1 | 5%
CN(C(=O)c1cccc(NC(=O)c2ccco2)c1)c1ccccc1 | 1 | 34* | -8 | 2 | 8 | 0 | -1%
CCC(Sc1nc2ncccc2[nH]1)C(=O)NCCc1ccccc1 (configuration not stated) | 2 | 60* | -1 | 3 | 11 | -13 | 2%
Cc1ccc(S(=O)(=O)NC(C)c2ccccc2)cc1[N+](=O)[O-] (configuration not stated) | 58* | 0 | 1 | 1 | 1 | 2 | 0%
CCc1cccc(NS(=O)(=O)c2ccc3c(c2)N(CC(=O)OC)C(=O)CS3)c1 | 3 | 0 | 0 | -1 | 2 | . | .
